An excerpt weighted towards active compounds, which were near 14% of everything screened.
FBPA Giardia inh: blocks Giardia fructose-bisphosphate aldolase activity; A8B2U2; purified Giardia FBPA; Potency, µM (titrated, usually from 59.6 µM), for the others: top-dose activity, negative = inhibition, most hits filed as inhibitors; actives 0.71% (n = 290,000); AID 2451; further: potency means the concentration at half of the fitted maximal effect; on the % scale 0 is the no-effect control and ±100 the full control effect; nearly all actives have a fitted effect of over 55% in size
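40 nM FBPA preincubated 10 min at RT with compound (up to 57.5 uM final), then substrate plus GAPDH/TPI/NAD/arsenate coupling and diaphorase/resazurin added. Fluorescence read after 20 min at RT, 525/598 nm.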
CHX counter: counter-screen for Shiga toxin inhibitors: cycloheximide protein synthesis inhibition; actives 12% (n = 300,000); cell reporter, cycloheximide protein synthesis inhibition counterscreen; max response, %; in the data active means max response mostly above about 13%, no sharp cut-off; inactive means mostly below about 14%; further: read at 38.3 µM for the half of the compounds with a filed dose; 0% is about no effect
NS1 inh: influenza NS1 inhibition. actives 0.4% (n = 270,000). Potency, µM (titrated, usually from 46.1 µM), inactives show at the highest dose activity, positive = more growth; calls by dose curve; further: potency means the concentration at half of the fitted maximal effect; actives are rising curves; nearly all actives have a fitted effect of over 50% in size
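Growth recovery, yeast-based: influenza A NS1 expressed in S. cerevisiae causes slow growth, and suppressors are detected by OD600. The parent strain without NS1 is used as positive control.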
LmPK inhibitor: blocks Leishmania mexicana pyruvate kinase activity; purified LmPK, Kinase-Glo ATP luminescence, 1 h; Q27686; Potency, µM (top dose mostly 57.5 µM), without a hit: at the top dose activity change, negative = inhibition, most hits filed as inhibitors; actives 0.37% (n = 290,000); further: potency means the concentration at half of the fitted maximal effect; on the % scale 0 is the no-effect control and ±100 the full control effect
Target sequence (Q27686 whole entry, looked up): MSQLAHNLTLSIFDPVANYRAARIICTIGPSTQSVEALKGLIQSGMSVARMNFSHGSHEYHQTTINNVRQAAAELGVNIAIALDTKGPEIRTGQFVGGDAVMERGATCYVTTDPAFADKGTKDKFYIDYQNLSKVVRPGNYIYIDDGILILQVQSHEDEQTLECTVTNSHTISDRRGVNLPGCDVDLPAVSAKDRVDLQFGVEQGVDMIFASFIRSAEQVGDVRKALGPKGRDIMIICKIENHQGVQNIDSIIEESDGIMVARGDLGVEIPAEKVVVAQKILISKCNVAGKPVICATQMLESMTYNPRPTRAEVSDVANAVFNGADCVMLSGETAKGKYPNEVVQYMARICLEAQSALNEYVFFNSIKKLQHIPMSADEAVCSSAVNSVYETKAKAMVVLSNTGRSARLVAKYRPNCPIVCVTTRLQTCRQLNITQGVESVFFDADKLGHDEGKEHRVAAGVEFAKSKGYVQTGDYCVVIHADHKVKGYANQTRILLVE
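Kinase-Glo luminescence read after 1 h RT reaction of 0.1 nM LmPK with 0.5 mM PEP and 0.1 mM ADP. Activity scaled between uninhibited and enzyme-free controls.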
Shiga toxin inh: blocks Shiga toxin action in Vero cells. Vero cells, Shiga toxin protein synthesis inhibition reporter. inhibition, % at 38.7 µM. actives 9.2% (n = 290,000). AID 2315; in the data active means inhibition mostly above about 28%, no sharp cut-off; inactive means mostly below about 43%; further: 0% is about no effect
The depositor's hits bear a star; [ ] = dose if it differs, or a comment. Unless noted, the call rests on the fitted dose curve; in most records, active means well fitted curve in the direction sought with a large enough effect; inconclusive means small, poorly fitted or top-dose-only effect, or another doubt; inactive means no such curve, though single readings can be large; an effect the other way counts as inactive or inconclusive.

O=C(c1ccco1)N1CCN(c2ncnc3c(-c4ccccc4)nsc23)CC1 was read as FBPA Giardia inh -2%, CHX counter 17, NS1 inh -37%, LmPK inhibitor 0% and Shiga toxin inh 48.
O=C(NCCCNC(=O)c1ccc(-c2cc(Cl)ccc2Cl)o1)c1cnccn1 was read as CHX counter -1, NS1 inh -25%, LmPK inhibitor 9% and Shiga toxin inh -3.
For Cc1ccc(-c2nc3c(Cl)cc(Cl)cc3c(=O)n2O)cc1 the results were FBPA Giardia inh 8%, CHX counter 1, NS1 inh -30%, LmPK inhibitor 0% and Shiga toxin inh -4.
Screening O=C1CCCc2nc3c(cc21)C(O)Oc1ccccc1-3 (configuration not stated) returned FBPA Giardia inh -2%, CHX counter 8, NS1 inh -6%, LmPK inhibitor 3% and Shiga toxin inh 18.
For CC(=O)c1cc(NC(=O)c2ccc(C)cc2)c(=O)oc1C the results were FBPA Giardia inh 0%, CHX counter 28, NS1 inh -2%, LmPK inhibitor -19% and Shiga toxin inh 72*.
`O=C(Nc1c(-c2ccccc2)nc2ccccn12)c1cccc(F)c1` gave FBPA Giardia inh 0%, CHX counter -4, NS1 inh -1%, LmPK inhibitor 6% and Shiga toxin inh 17.
c1ccc(-c2noc(CN3CCN(c4ccccc4)CC3)n2)cc1 was read as FBPA Giardia inh 0%, CHX counter -2, NS1 inh -68%, LmPK inhibitor 8% and Shiga toxin inh -5.
`COc1ccccc1CNC(=O)C(=O)NCC1OCCN1S(=O)(=O)c1cccs1` (configuration not stated) gave FBPA Giardia inh -1%, CHX counter 0, NS1 inh -6%, LmPK inhibitor 13% and Shiga toxin inh -1.
Cc1cccc(NCc2ccccc2O)c1C was read as FBPA Giardia inh -9%, CHX counter 12, NS1 inh -6%, LmPK inhibitor 1% and Shiga toxin inh -1.
Screening Cc1ccc(-n2nc3cc(C)c(N)cc3n2)cc1 returned FBPA Giardia inh inconclusive, CHX counter 53*, NS1 inh 4%, LmPK inhibitor -15% and Shiga toxin inh 96*.
O=S(=O)(Nc1cccnc1Cl)c1ccc(F)cc1 was read as FBPA Giardia inh -1%, CHX counter -6, NS1 inh 2%, LmPK inhibitor 6% and Shiga toxin inh 4.
Screening Cc1cc(SCC(=O)c2ccccc2)nc(=O)[nH]1 returned FBPA Giardia inh -4%, CHX counter 63*, NS1 inh 1%, LmPK inhibitor -6% and Shiga toxin inh 85*.
`CCc1cc(=O)oc2c(CNCc3c(F)cccc3Cl)c(O)ccc12` gave FBPA Giardia inh -19%, CHX counter -3, NS1 inh 3%, LmPK inhibitor -7% and Shiga toxin inh 11.
`COC(=O)C1=C(C(=O)OC)[C@@H]2Nc3ccccc3[C@@]23C[C@@H](C(=O)OC)N(S(=O)(=O)c2ccc4c(c2)OCCN4C)C3=N1` gave FBPA Giardia inh 1%[12.9 µM] and LmPK inhibitor -4%[11.5 µM].
O=C(Nc1cccc(S(=O)(=O)N2CCCCC2)c1)c1ccc([N+](=O)[O-])o1 was read as FBPA Giardia inh -20%, CHX counter 29*, LmPK inhibitor 2% and Shiga toxin inh 14.
Screening COc1cccc(-c2csc(NC(=O)Nc3ccccc3)n2)c1 returned FBPA Giardia inh 7%, CHX counter 14*, NS1 inh -1%, LmPK inhibitor 0% and Shiga toxin inh 57*.
`COc1ccc(OC)c(C2=Nn3c(nnc3-c3ccc(OC)c(OC)c3)SC2)c1` gave FBPA Giardia inh -10%, CHX counter -2 and Shiga toxin inh -10.
Screening COCCC(=O)N1CCC(Oc2ccc(C(=O)NCCCC3CCCC3)cc2)CC1 returned CHX counter 13*, NS1 inh -21%, LmPK inhibitor -4% and Shiga toxin inh 19.
CSc1nnc(NC(=O)C23CC4CC(CC(C4)C2)C3)s1 was read as FBPA Giardia inh 12%, CHX counter 36*, NS1 inh -1%, LmPK inhibitor 0% and Shiga toxin inh 23.
`Cc1ccc(CS/C(Nc2ccccc2C)=C(\C#N)C(=O)NCc2ccco2)c(C)c1` gave FBPA Giardia inh -19%, CHX counter 66*, NS1 inh 2%, LmPK inhibitor 7% and Shiga toxin inh 91*.
Cc1sc(NC(=O)c2ccccc2F)c(CN2CCCCC2)c1C was read as FBPA Giardia inh 3%, CHX counter 50*, NS1 inh -17%, LmPK inhibitor inconclusive and Shiga toxin inh 127*.
`COc1c2c(cc3c1C(CC(O)C(C)C)N(C)CC3)OCO2` (configuration not stated) gave FBPA Giardia inh 3%.
`CCOC(=O)CC1COCCN1C(=O)c1ccc2oc(Cc3ccccc3)nc2c1` (configuration not stated) gave FBPA Giardia inh 1%, CHX counter 48*, NS1 inh 0%, LmPK inhibitor 5% and Shiga toxin inh 62*.
For Cc1ccc(NC(=O)c2oc3ccccc3c2NC(=O)c2ccc3c(c2)OCO3)cc1 the results were FBPA Giardia inh -5%, CHX counter 12*, NS1 inh -8%, LmPK inhibitor -3% and Shiga toxin inh 33*.
O=C(Nc1cn(-c2ccccc2)nc1-c1cccs1)c1ccco1 was read as FBPA Giardia inh 0%, CHX counter 18*, NS1 inh -15%, LmPK inhibitor 2% and Shiga toxin inh 92*.
Screening O=C(Cc1cc(=O)oc2cc(O)ccc12)NC(Cc1ccc(Cl)cc1)C(=O)O (configuration not stated) returned FBPA Giardia inh 4%, CHX counter -1, NS1 inh 0%, LmPK inhibitor 0% and Shiga toxin inh -4.
For CC(=O)c1cc(NC(=O)c2ccccc2)c(=O)oc1C the results were FBPA Giardia inh 1%, CHX counter 6, NS1 inh 3%, LmPK inhibitor -11% and Shiga toxin inh -13.
For CCn1nc(C)c(Br)c1-c1nc(CS(=O)(=O)c2ccsc2)no1 the results were FBPA Giardia inh 2%, CHX counter 28*, NS1 inh -11%, LmPK inhibitor 4% and Shiga toxin inh 26.
Screening COc1cccc(Oc2ccc(N/C=C/C(=O)C(C)(C)C)cc2)c1 returned FBPA Giardia inh -8%, CHX counter 45*, NS1 inh inconclusive, LmPK inhibitor 5% and Shiga toxin inh 28*.

Source: PubChem BioAssay
